ST2 inh – IL1RL1 inhibition; Q01638; AlphaLISA ST2-Fc/biotin-IL-33 interaction, 1 h; inhibition, % for hits at 17 µM; 2.3% of 78,000 active; AID 1259354; in the data active = inhibition above about 30%
Target sequence (Q01638 whole entry, looked up): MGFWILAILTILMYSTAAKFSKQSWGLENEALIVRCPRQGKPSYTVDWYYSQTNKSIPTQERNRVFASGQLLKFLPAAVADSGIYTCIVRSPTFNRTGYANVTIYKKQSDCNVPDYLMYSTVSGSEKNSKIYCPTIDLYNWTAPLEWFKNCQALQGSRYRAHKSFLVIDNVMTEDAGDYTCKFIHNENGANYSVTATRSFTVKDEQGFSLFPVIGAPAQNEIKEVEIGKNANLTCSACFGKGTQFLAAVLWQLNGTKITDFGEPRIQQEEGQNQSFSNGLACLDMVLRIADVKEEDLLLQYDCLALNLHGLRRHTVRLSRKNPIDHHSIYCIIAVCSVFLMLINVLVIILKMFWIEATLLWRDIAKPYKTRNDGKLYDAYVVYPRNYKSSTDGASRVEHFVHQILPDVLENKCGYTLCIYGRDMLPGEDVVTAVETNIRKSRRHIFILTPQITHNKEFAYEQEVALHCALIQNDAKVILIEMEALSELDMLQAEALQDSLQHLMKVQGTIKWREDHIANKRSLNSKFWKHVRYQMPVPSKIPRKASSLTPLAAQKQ
* marks the source's active call; other numbers are inactive results; i = inactive; ! = not active in a repeat. Shown is part of a subset that was picked to be rich in hits.

SMILES | ST2 inh
O=C(CNS(=O)(=O)c1cccs1)N1CCc2ccccc21 | i
CSc1nnc(CC2CCN(C(=O)CN(C)Cc3cccnc3)CC2)n1C | i
COc1ccc(CC2CN(C(=O)CCc3cn[nH]c3)CCO2)cc1 (stereo not drawn) | i
Cn1c(=O)c2c(ncn2CC(=O)NCCc2ccc(S(N)(=O)=O)cc2)n(C)c1=O | i
CCOC(=O)C1C(=O)C=C(c2cccc(OC)c2)CC1c1ccc(OC)c(OC)c1 (stereo not drawn) | i
COc1ccc(-c2csc(/C(C#N)=C/c3ccccc3OC)n2)cc1 | 40.0%*
CSc1nc2c(sc3ccccc32)c(=O)n1Cc1ccco1 | i
COc1cccc2ccc(/C=C/c3ccc4c(c3)OCO4)nc12 | i
Cc1ccc(C(N)=O)cc1S(=O)(=O)N1CCCCC1 | i
C=CCNC(=O)CN1C(=O)C(CC)Oc2ccc(C)cc21 (stereo not drawn) | i
Nc1ccc(CCc2nc3ccc(N)cc3[nH]2)cc1 | i
CCOC1=NC2Nc3ccc(Cl)cc3N(C)C2C1c1ccc([N+](=O)[O-])cc1 (stereo not drawn) | 36.0%*
CC1=C(C(=O)OCc2ccccc2)C(c2ccc(Br)cc2)n2nnnc2N1 (stereo not drawn) | i
C=CCC(=O)NCC1CCN(Cc2cccc3nonc23)C1 (stereo not drawn) | i
N#Cc1c(N)nc2c(c1-c1ccccc1Cl)CCCCC2 | i
CCOc1ccccc1NC(=O)c1cccc(OCc2ccccc2)c1 | i
COc1ccc(-c2ncc(CN3CCCC(Nc4ccc(F)cc4)C3)cn2)cc1 (stereo not drawn) | i
COCC(=O)N1CCN(C(=O)c2cccs2)[C@@H](C(=O)OC)C1 | i
COc1ccc(Cl)cc1C(=O)Nc1ccc(Nc2nc(C)cc(N(C)C)n2)cc1 | 33.0%*
CN(CC(=O)Nc1ccccc1F)S(=O)(=O)c1ccc2c(c1)CCC(=O)N2 | i
COc1ccc(-c2csc(=Nc3ccccc3)n2CCO)cc1 | 38.0%*
CCC(C(=O)Nc1ccc(Nc2nc(C)cc(Nc3ccc(C)cc3)n2)cc1)c1ccccc1 (stereo not drawn) | 36.0%*
O=C1NCC2(CCCN(C(=O)c3coc4c3C(=O)CCC4)CC2)O1 (stereo not drawn) | i
O=C(Nc1cccc(F)c1)c1cccc(F)c1F | i
CCN1CCN(Cc2cc(OC)c(O)c([N+](=O)[O-])c2)CC1 | i
SMILES | ST2 inh
CC1CC(C)CN(CCCNC(=O)c2cc3cc4ccc(Cl)cc4nc3o2)C1 (stereo not drawn) | i
CCOc1ccc(C2=C/C(=C\c3cccs3)C(=O)O2)cc1 | 31.0%*
CCS(=O)(=O)c1ncc(CN2CCC(OC)CC2)n1CCCc1ccccc1 | i
O=C(O)C1(O)CCN(c2cc(N3CCOCC3)ncn2)CC1 | i
Cc1ccc(-n2ncc3c(=O)n(CCc4ccc(Cl)cc4)c(-c4ccco4)nc32)cc1 | i
O=C(Nc1nccs1)c1ccc2nc(-c3ccco3)c(-c3ccco3)nc2c1 | 30.0%*
O=[N+]([O-])c1ccc(N2CCN(S(=O)(=O)c3ccc(Cl)c(Cl)c3)CC2)cc1NC1CC1 | 30.0%*
CCCCn1c(CCC)nc2c(=O)n(C)c(=O)[nH]c21 | i
CCc1cccc(-n2c(-c3ccco3)nc3c(cnn3-c3ccc(F)cc3)c2=O)c1 | i
O=C(CCCn1c(=O)c2sccc2n(Cc2ccc(Cl)cc2)c1=O)NCc1ccco1 | i
COc1ccc(CCNC(C)=O)cc1 | i
CC(=O)c1ccc(NC(=O)c2cc(-c3ccc4c(c3)OCO4)on2)cc1 | 31.0%*
Cc1ccc(-n2c(=O)c3sccc3n(CC(=O)NCC3CCCO3)c2=O)cc1 (stereo not drawn) | i
COc1ccc2oc(=Nc3cccc(C)c3)c(C(N)=O)cc2c1 | i
Cc1ccc(NC(=O)CN2C(=O)C3C4C=CC(C4)C3C2=O)cc1C (stereo not drawn) | i
O=C(Cn1c(=O)c2sccc2n(Cc2ccc(Cl)cc2)c1=O)NCc1ccco1 | i
CC(C)Cc1ccc(S(=O)(=O)NCc2ccc(F)cc2)cc1 | i
CCOC(=O)C1CCCN(S(=O)(=O)c2cc(Br)cc3c2N(C(C)=O)C(C)C3)C1 (stereo not drawn) | i
COc1ccc(C2C(C#N)=C(N)Oc3n[nH]c(C)c32)cc1COc1ccccc1C (stereo not drawn) | i
Cc1cccc(N(CC(=O)Nc2ccc(F)cc2)S(=O)(=O)c2ccccc2)c1C | 38.0%*
CC1=CC(C)(C)Nc2ccc(OC(=O)COc3ccc(Cl)cc3)cc21 | i
COC(=O)c1cc(C[C@H]2CNCC[C@H]2CC(=O)O)no1 | 77.0%*
CC(=O)Nc1ccc2cccc(O)c2n1 | i
COC(=O)C1CCN(C(=O)c2cc3c(=O)n4ccccc4nc3n2C)CC1 | i
COc1ccc(-c2cc(C[C@H]3CNCC[C@H]3CC(=O)N3CCN(C(C)=O)CC3)no2)cc1 | i
SMILES | ST2 inh
C=CCn1c(=O)c(-c2ccc3ccccc3n2)cc2ccccc21 | i
COC(=O)[C@@H]1Cc2ncn(Cc3ccc(Cl)cc3)c2CN1Cc1ccc(OC)cc1 | i
Cc1cc(C(=O)N2CCCN(CC3CC3)C(C(C)C)C2)on1 (stereo not drawn) | i
CN(C)c1ccc(C(=O)N[C@H]2C[C@@H](c3nc(-c4ccccn4)no3)N(C)C2)cc1 | i
COc1cccc(C2=Nn3c(nnc3-c3ccccc3)SC2)c1 | i
CCOC(=O)C(CC)Sc1nc2c(c(=O)n1-c1ccc(OCC)cc1)SCC2 (stereo not drawn) | i
NS(=O)(=O)c1ccc(N=Cc2ccc(Br)cc2)cc1 | i
CCCc1cc(C(=O)N2CC(c3ccncc3)C2)ccn1 | i
Cc1cc(NC(=O)CN2C(=O)S/C(=C\c3ccccc3)C2=O)no1 | i
CC(=O)c1cccc(NC(=O)NC2CC(=O)N(CCc3ccccc3)C2)c1 (stereo not drawn) | i
N#Cc1c(C(F)(F)F)cc(-c2cccs2)nc1SCC(=O)Nc1ccc([N+](=O)[O-])cc1 | 38.0%*
Cc1[nH]nc2c1C(c1cccc(OCc3ccccc3Cl)c1)C(C#N)=C(N)O2 (stereo not drawn) | i
Cc1ccc(C(C)C)c(OCC(=O)NN)c1 | i
COc1ccc(S(=O)(=O)Nc2cc(C)cc(C)c2)cc1 | i
CNC(=O)CN1C(=O)/C(=C/c2ccccc2C)Sc2ccccc21 | i
Cc1ccsc1CN1CC(=O)N(c2ccc(Cl)cc2)C1=O | i
CN1CCCN(Cc2cccc(F)c2)CC1 | i
NC(=O)c1ccc(NC(=O)C2CCN(C(=O)Cc3ccccc3)CC2)cc1 | i
Cc1c(C=O)c2ccccc2n1CC(=O)N1CCCc2ccccc21 | i
O=C1NC(=O)/C(=C\c2ccccc2OCc2ccccc2)S1 | i
CN(Cc1ccccc1)C(=O)CNC(=O)Cn1ccc2ccccc2c1=O | i
